Rab9 promoter act = qHTS Assay for Rab9 Promoter Activators. Huh7 Rab9 promoter-luciferase reporter, luminescence, 24 h. Potency, µM (titrated, usually from 9.22 µM), inactives show at the highest dose activation, negative = inhibition, most hits filed as activators. 2.8% of 320,000 active. AID 485297, 2010; also: % of control where 0% means no effect; nearly all actives have a fitted effect of over 60% in size
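Luminescence from Amplite-detected luciferase (10 minutes, ambient) reports Rab9 promoter activation. Before that, stable Rab9-luciferase Huh7 cells (1500/well, reduced-serum OP-MEM I plus 10% FBS) were exposed to compound for 24 hours at 37C.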
ELG1 genotox = qHTS screen for small molecules that induce genotoxicity in human embryonic kidney (HEK293T) cells expressing luciferase-tagged ELG1; HEK293T ELG1-luciferase reporter, luminescence, 16 h; Potency, µM (highest dose often 46 µM), inactives show at the highest dose activity change, positive = activation, actives largely listed as activators; 1.3% of 330,000 active; also: % of control where 0% means no effect; nearly all actives have a fitted effect of over 60% in size
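DMSO vehicle served as control against compound-treated ELG1-luciferase HEK293T cells; exposure lasted 16 hr at 37 °C and 5% CO2, followed by ONE-Glo luminescence detection after 30 min.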
FLuc counter = qHTS profiling assay for firefly luciferase inhibitor/activator using purifed enzyme and Km concentrations of substrates (counterscreen for miR-21 project); Luciferin 4-monooxygenase (Photinus pyralis), P08659; AID 588342, 2011; purified FLuc, Km substrates, luminescence inhibition; Potency, µM (series often up to 57.5 µM), without a hit: top-dose activity change, negative = inhibition, usual class: inhibitors; 6.9% of 360,000 active;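 also: plate controls were vehicle for no effect and reference inhibitor for full effect; nearly all actives have a fitted effect of over 55% in size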
Target sequence (P08659 whole entry, looked up): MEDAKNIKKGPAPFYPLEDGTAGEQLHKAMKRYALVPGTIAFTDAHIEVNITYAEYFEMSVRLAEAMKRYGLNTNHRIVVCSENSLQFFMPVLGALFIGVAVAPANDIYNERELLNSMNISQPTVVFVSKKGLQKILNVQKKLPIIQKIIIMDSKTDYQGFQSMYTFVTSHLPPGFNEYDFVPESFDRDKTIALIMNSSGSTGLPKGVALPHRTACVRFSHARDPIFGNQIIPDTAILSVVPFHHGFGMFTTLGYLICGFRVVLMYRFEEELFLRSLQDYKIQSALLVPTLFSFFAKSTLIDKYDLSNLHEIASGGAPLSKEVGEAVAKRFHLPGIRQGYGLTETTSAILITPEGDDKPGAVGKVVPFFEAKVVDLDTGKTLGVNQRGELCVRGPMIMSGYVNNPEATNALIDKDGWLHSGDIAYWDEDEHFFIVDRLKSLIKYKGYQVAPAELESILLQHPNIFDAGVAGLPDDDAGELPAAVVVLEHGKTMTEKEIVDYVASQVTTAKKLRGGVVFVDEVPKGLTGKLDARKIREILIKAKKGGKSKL
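Purified P. pyralis luciferase, 10 nM final, with Km-level 10 uM D-luciferin and 10 uM ATP in 50 mM Tris acetate pH 7.5, 10 mM Mg acetate, 0.01% Tween-20, 0.05% BSA; 6-point qHTS titration about 60 µM downward; luminescence read.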
SMN2 splice enh = qHTS Assay for Enhancers of SMN2 Splice Variant Expression; HEK293 SMN2-luciferase splicing reporter, luminescence, 30-36 h; Potency, µM (highest dose often 46.1 µM), without a hit: at the top dose activity change, positive = activation, usual class: activators; 2.8% of 210,000 active; AID 1458, 2008; also: % of control where 0% means no effect; nearly all actives have a fitted effect of over 55% in size
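HEK293 cells carry an SMN2 […]–luciferase reporter in which exon 7 inclusion puts luciferase in frame. Cells were plated 10-12 h before compound addition, then incubated 30-36 h at 37C. ONE-Glo luminescence was read; sodium butyrate at 4.5 mM final served as control.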
NPC1 prom act = qHTS Assay for NPC1 Promoter Activators; Potency, µM (titrated, usually from 9.22 µM), inactives show at the top dose activation, hits mostly activators; Huh7 NPC1 promoter luciferase reporter, 24 h; 2.4% of 320,000 active; AID 485313, 2010; also: % of control where 0% means no effect; nearly all actives have a fitted effect of over 60% in size
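Readout is luciferase luminescence, reflecting NPC1 promoter activation in stably transfected Huh7 cells after 24 h compound exposure at 37 °C in reduced-serum medium with 10% FBS.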
* hit, by the source's call; u = inconclusive; x = not tested or not shown; [ ] = another dose, or the depositor's remark. An excerpt weighted towards active compounds, which were near 7.4% of everything screened. Calls follow the shape of the dose curve; as a rule, active = well fitted curve in the direction sought with a large enough effect; inconclusive = small, poorly fitted or top-dose-only effect, or another doubt; inactive = no such curve, though single readings can be large; an effect the other way counts as inactive or inconclusive. Potency is read from the fitted curve at half-maximal effect.

SMILES	Rab9 promoter act	ELG1 genotox	FLuc counter	SMN2 splice enh	NPC1 prom act
CCN(CC)Cc1c(O)ccc2c1O/C(=C\C=C\c1ccccc1)C2=O	-4%	-1%	12µM*	x	-4%
CCCC[C@]12Cc3c(ccc4ccccc34)C(O1)C1=C(O2)C(=O)c2ccccc2C1=O	4%[1.84 µM]	x	1%[11.5 µM]	x	8%[1.84 µM]
CCOC(=O)C1CCCN(C(=O)CCS(=O)(=O)c2cc3c(cc2Cl)NC(=O)CO3)C1 (stereo not drawn)	x	x	-13%	x	x
CC1=NN(C(N)=S)C(=O)C1N=Nc1ccc([N+](=O)[O-])cc1 (stereo not drawn)	u	u	3.4µM*	x	u
O=C(O)c1ccc(CNCc2ccc(Cl)cc2)s1	x	x	-9%	-2%	x
Cc1ccc(NC(=O)c2cnn(-c3ccccc3)c2C)c(C)c1	3.2µM*	u	12µM*	x	2.5µM*
C=CCOC(=O)/C(=C\c1cccc2ccccc12)NC(=O)c1ccccc1	-1%	0%	u	-17%	-1%
COc1ccc(C(=O)NC(=O)Nc2cc(C)ccn2)cc1	0.79µM*	u	0.19µM*	x	0.79µM*
COc1ccc(OC)c(CCNC(=O)c2cnn(-c3ccccc3)c2C2CCN(C(=O)OC(C)(C)C)CC2)c1	x	x	-2%	x	x
CC(C)OC(=O)CC(=O)CSc1nc2c(cc1C#N)CCC2	3%	1%	19µM*	-19%	-5%
C/C(=N\O)c1ccc(N2C(=O)C3CC=C(Cl)CC3C2=O)cc1 (stereo not drawn)	u	u	11µM*	u	u
O=C(CSc1nc2ccsc2c(=O)n1-c1ccc(Br)cc1)NCc1ccc(Cl)cc1	x	x	6%	x	x
Cc1ccc2nsnc2c1S(=O)(=O)N(Cc1ccco1)Cc1cc2cccc(C)c2[nH]c1=O	1%	-6%	5%	-6%	-3%
O=C(Nc1cccc(N2C(=O)C3CCCCC3C2=O)c1)c1ccccc1 (stereo not drawn)	-6%	6%	19µM*	x	2%
C=CCc1c(C)nc2c(OC)cccc2c1Cl	1%	-1%	13µM*	x	1%
CC1CCN(CCc2nc3cc(NC(=O)Nc4ccccc4)ccc3n2C)CC1	u	u	17µM*	23%	u
CC(=O)c1ccc(NC(=O)c2cc3ccccc3o2)cc1	0.63µM*	2.6µM*	u	x	1µM*
CCN(CC)C(=O)Cn1nnc2sc(-c3ccccc3)cc2c1=O	x	x	-15%	8%	x
Cn1cccc1/C=C1\SC(=O)N(c2ccc(O)cc2)C1=O	u	u	u	13µM*	u
Cc1cc(C)cc(NC(=O)Nc2ccc3c(c2)CCC3)c1	u	14%	-20%	x	u
CCCCCCCCCCCCC/C=C/[C@@H](O)[C@H](CO)NC(=O)CCCCCCCCCCCCCCC	x	x	x	5%	x
Cc1cc(C)c2cc3c(N)c(C(=O)N4CCOCC4)sc3nc2c1	u	8%	11µM*	x	u
Fc1ccc(/C=N\Nc2cccc(F)c2)cc1	-1%	0%	13µM*	x	-2%
COc1ccc(-c2cc(C(=O)OCC(=O)NC(C)C)c3ccccc3n2)cc1	20%	5%	6.7µM*	2%	13%
COc1cc(C=O)ccc1OCCOCCOc1cc(C)ccc1Cl	-3%	-3%	-12%	x	-1%
SMILES	Rab9 promoter act	ELG1 genotox	FLuc counter	SMN2 splice enh	NPC1 prom act
Cc1ccc(NC(=O)c2cc(-c3cccs3)on2)cc1	-1%	11µM*	2.4µM*	27%	-2%
Nc1nc(Cc2ccccc2)nc(Cc2ccccc2)c1-c1ccccc1	x	x	x	-6%[9.22 µM]	x
COc1ccc(/C=N/NC(=O)CNC(=O)c2ccc3c(c2)OCCO3)c(C(=O)O)c1OC	0%	0%[9.26 µM]	24µM*	x	1%
CCC1CCc2sc(C(=O)NCC3CCCO3)cc2C1 (stereo not drawn)	1.8µM*	u	5.4µM*	x	2.8µM*
Oc1ccc(/C=C/c2ccc3cccc(O)c3n2)cc1Br	29%	18µM*	17µM*	x	16%
COc1cc(C)ccc1OCCOc1ccccc1Cl	u	u	19µM*	5%	u
C=CCNC(=S)Nc1sc2c(c1C#N)CCCC2	2%	-1%	21µM*	12%	-1%
Cc1cc(C(=O)CN2C(=O)C(=O)N(C3CCCC3)C2=O)c(C)n1-c1ccc(F)cc1	12%	-9%	-17%	-1%	0%
NC(=O)[C@@H]1CC2(CC(c3cccc(NC(=O)COc4ccc(Cl)cc4)c3)=NO2)CN1C(=O)COc1ccc(Cl)cc1 (stereo partly drawn)	-18%	-15%	12µM*	x	-9%
O=C(NC1=NCCS1)C1COc2ccccc2O1 (stereo not drawn)	u	u	0.24µM*	x	0.025µM*
Cc1nc2cc(NC(=O)N3CCCCC3)ccc2n1C	30%	u	u	13µM*	20%
Cn1c(=O)c2ncn(CC(=O)Nc3cccc(-c4nc5ccccc5s4)c3)c2n(C)c1=O	u	3%	3.8µM*	-20%	3.2µM*
Cc1cccn2c(N)c(-c3ccccc3)nc12	3.5µM*	u	11µM*	27%	u
CC1CCN(S(=O)(=O)c2ccc3c(c2)c(=O)c(C(=O)NCCc2ccccc2)cn3C)CC1	x	x	2%	2%	x
CC(=O)c1sc(-c2ccc(Cl)cc2)nc1C	u	u	u	27%	26%
O=CCCCC=O	x	x	x	3%	x
Cc1nc2c(C(=O)NC(C)c3ccccc3)cnn2c(C)c1Cc1ccccc1 (stereo not drawn)	x	x	-8%	x	x
CC(=O)Nc1c(O)nc(SCC(=O)Nc2cccc(C)c2)[nH]c1=O	1%	2%	-1%	4%	-2%
Oc1ccc2ccccc2c1C=Nc1ccccc1Br	2%	0%	11µM*	x	-4%
O=C(CSCc1ccccc1Cl)Nc1ccc2c(c1)OCCO2	1.6µM*	u	6.7µM*	45%	1.8µM*
Cc1oc(-c2ccccc2)cc1C(=O)Nc1ccc(N(C)C)cc1	0%	0%	13µM*	-30%	0%
COc1ccc(Cl)cc1NC(=O)CSc1ccc2nnc(CCNS(=O)(=O)c3ccccc3)n2n1	x	x	2%	x	x
N#CCCn1cc(/C=C(\C#N)c2nc3ccccc3s2)c(-c2ccc(F)cc2)n1	1%	6%	-2%	-8%	-25%
O=C(O)CCSCc1ccc(I)cc1	x	x	x	6%[9.22 µM]	x
Cc1cccc(OCc2ccc(C(=O)Nc3cc(C)on3)o2)c1	5%	1%	-2%	x	9%
COc1ccc(C(=O)CN2C(=O)c3ccccc3C2=O)cc1	27%	10%	17µM*	x	u
O=C(O)CCC(=O)c1ccc(-c2ccccc2)cc1	u	9%	8.5µM*	29%	25%
CCOc1ccc(-c2nc(C#N)c(NC3CC3)o2)cc1	u	30%	15µM*	27%	13%

Compound activity (PubChem BioAssay)
